# According to paper PMC4336329 (PLoS ONE, 2015):
# Screen size: about 310,000 compounds; about 14,000 (4.5%) showed an effect of 50% or more. The effect is printed as a negative number. The entries come from a sample that favours strong results as a whole.
# Target: human ether-à-go-go-related gene (hERG) potassium channel (human, UniProt Q12809)
# Assay: primary screen, population patch clamp on CHO cells stably expressing hERG; higher = less effect of the substance
# 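Note: peak tail current of the secondary pulse compared with the same well before compound.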
# Chain of human ether-à-go-go-related gene (hERG) potassium channel (Q12809 whole entry, looked up): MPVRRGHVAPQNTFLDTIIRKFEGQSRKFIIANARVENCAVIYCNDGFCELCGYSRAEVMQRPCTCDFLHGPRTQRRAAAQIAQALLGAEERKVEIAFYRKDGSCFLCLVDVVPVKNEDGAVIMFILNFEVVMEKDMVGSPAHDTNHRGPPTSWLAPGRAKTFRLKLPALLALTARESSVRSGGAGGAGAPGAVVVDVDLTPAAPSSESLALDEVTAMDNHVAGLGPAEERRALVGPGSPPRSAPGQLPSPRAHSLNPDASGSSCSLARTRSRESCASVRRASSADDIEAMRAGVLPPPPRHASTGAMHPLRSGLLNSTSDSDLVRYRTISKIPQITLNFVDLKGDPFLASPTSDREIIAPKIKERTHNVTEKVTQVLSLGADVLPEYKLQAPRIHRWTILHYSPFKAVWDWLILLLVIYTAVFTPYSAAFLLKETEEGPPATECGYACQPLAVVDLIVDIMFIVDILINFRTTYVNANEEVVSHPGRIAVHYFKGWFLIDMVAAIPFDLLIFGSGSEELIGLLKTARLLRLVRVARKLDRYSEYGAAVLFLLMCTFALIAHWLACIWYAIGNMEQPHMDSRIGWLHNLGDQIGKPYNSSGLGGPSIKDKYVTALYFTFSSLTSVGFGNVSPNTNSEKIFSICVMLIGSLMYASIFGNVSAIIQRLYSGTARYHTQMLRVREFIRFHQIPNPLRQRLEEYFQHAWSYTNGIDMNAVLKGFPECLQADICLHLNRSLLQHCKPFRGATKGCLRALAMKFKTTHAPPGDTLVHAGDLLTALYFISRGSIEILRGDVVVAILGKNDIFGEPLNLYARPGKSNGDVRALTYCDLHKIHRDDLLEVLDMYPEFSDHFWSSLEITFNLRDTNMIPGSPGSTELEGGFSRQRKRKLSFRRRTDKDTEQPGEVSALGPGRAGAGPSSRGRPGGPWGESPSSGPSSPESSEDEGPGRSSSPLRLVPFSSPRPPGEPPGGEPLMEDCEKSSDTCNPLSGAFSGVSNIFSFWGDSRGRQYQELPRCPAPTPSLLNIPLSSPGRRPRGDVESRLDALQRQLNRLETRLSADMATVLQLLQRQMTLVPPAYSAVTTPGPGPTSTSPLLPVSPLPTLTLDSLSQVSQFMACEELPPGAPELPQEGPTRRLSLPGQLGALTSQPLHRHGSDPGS
row,SMILES,"hERG current change (%, negative = inhibition) at 10uM [%]"
1,CCOC(=O)Cc1cc(=O)n2[nH]cc(-c3cccc(Br)c3)c2n1,35.6
2,Br.COc1ncnc2c1N=C1CC(C)(C)CC(N)=C1S2,-10.4
3,O=C(C1=C[C@@H](c2ccc3c(c2)OCO3)C[C@@H](OCCCCO)O1)N1CCOCC1,7.64
4,Cc1ccc(-n2c(SCC(=O)Nc3ccc4c(c3)OCCO4)nnc2-c2ccco2)cc1,-30.9
5,COCCC(=O)N1CCCC(C(=O)c2ccc3c4c(cccc24)CC3)C1 (stereo not drawn),-17.8
6,Cc1ccc(CNC(=O)C2CC3Cn4c(nc5cc(C)c(C)cc54)C3N2C)o1 (stereo not drawn),-36.9
7,O=S(=O)(c1ccccc1)c1nc(-c2ccco2)oc1NCCCN1CCOCC1,-6.01
8,O=C(COC(=O)c1ccccc1NC(=O)c1ccco1)Nc1ccc2c(c1)OC(F)(F)O2,12.2
9,CC1CCN(c2nc3c(c(=O)n(C)c(=O)n3C)n2Cc2ccccc2)CC1,-50
10,CCN(CC)S(=O)(=O)c1ccc(S(=O)(=O)N2CCN(CCC#N)CC2)cc1,8.45
11,CC(C)CNC(=O)/C=C/C=C/CCCC/C=C/c1ccc2c(c1)OCO2,20.7
12,O=C(C1=NN[C@@H]2C(=O)N(Cc3ccccc3)C(=O)[C@H]12)c1ccc([N+](=O)[O-])cc1,-50.2
13,Cc1cc(C)c(OCCCCN2CCNCC2)c(C)c1.O=C(O)C(=O)O,9.44
14,Cc1cccc(C)c1OCC(O)Cn1c2ccccc2c2ccccc21 (stereo not drawn),6.83
15,CCO[C@@H]1OC(C(=O)N2CCCCCCC2)=C[C@H](c2ccc(C(F)(F)F)cc2)[C@H]1CCCO,-21.4
16,O=C(c1ccccc1)N(Cc1cccs1)C1CCS(=O)(=O)C1 (stereo not drawn),12
17,CC1CCC(C(C)C)C(OC(=O)Cn2c(-c3ccc(Br)cc3)[n+](C)c3ccccc32)C1.[Cl-] (stereo not drawn),-78.3
18,COc1cccc(C(=O)C2CCCN(Cc3cccn3-c3cccnc3)C2)c1 (stereo not drawn),-29
19,CCCNS(=O)(=O)c1ccc(OCC(=O)N2CCc3ccccc3C2)c(C)c1,-65.9
20,NC(=O)C1CCN(C(=O)Cc2ccsc2)CC1,-1.15
21,COc1ccc(C(=O)N/C(=C\c2ccccc2)C(=O)NCc2cccnc2)cc1,-70.8
22,COc1ccc(C(=O)COC(=O)Cn2cnc3c2c(=O)n(C)c(=O)n3C)c(OC)c1,3.76
23,Cc1c(NC(=O)C2CC(c3c(F)cccc3Cl)=NO2)c(=O)n(-c2ccccc2)n1C (stereo not drawn),14.7

row,SMILES,"hERG current change (%, negative = inhibition) at 10uM [%]"
1,COc1ccccc1C1CC(c2cccc(NS(C)(=O)=O)c2)=NN1S(=O)(=O)c1ccccc1 (stereo not drawn),3.08
2,Cc1nc2cc(C(F)(F)F)ccc2n1C1CCN(C(=O)N2CCOCC2)CC1,-55.7
3,C[C@H](NC(=O)OCc1ccccc1)C(=O)NNC(=O)[C@H](Cc1ccccc1)NC(=O)OC(C)(C)C,31.2
4,CCOc1ccc2nc(C)cc(Nc3ccc4c(c3)OCCO4)c2c1.Cl,-72.4
5,COc1ccc(C2=NOC(Cn3c(Cc4ccc(Cl)cc4)nc4c3c(=O)n(C)c(=O)n4C)C2)cc1 (stereo not drawn),-22.1
6,O=C(CCNS(=O)(=O)c1ccccc1)Nc1ccccc1,17.8
7,CCOC(=O)c1sc(=S)n(-c2ccc(OC)cc2)c1C,-51.1
8,CNC(=O)CCc1[nH]c2ccccc2c1Sc1ccccc1,4.85
9,CCCCN1C(=O)c2ccc(C(=O)Nc3ccc(S(=O)(=O)N(C)C)cc3)cc2C1=O,-0.448
10,O=C(CN1CCN(CC(=O)Nc2ccccc2Cl)CC1)Nc1ccc(F)c(F)c1,-78.2
11,COc1ccccc1NC(=O)c1cc(=O)[nH]c2ccccc12,33.4
12,COc1ccc(NC(=O)N(CCCN2CCOCC2)Cc2cccnc2)c(OC)c1,5.99
13,Cc1ccc(S(=O)(=O)Cc2cc(F)c([N+](=O)[O-])cc2[N+](=O)[O-])cc1,-14.3
14,CCOC(=O)Cn1c(CN2CCOCC2)nc2c1c(=O)[nH]c(=O)n2C,7.2
15,Cc1ccccc1NC(=O)Cc1nc(-c2ccc3ccccc3c2)cs1,6.09
16,COc1ccc(S(=O)(=O)N2CCOCC2)cc1N(C)S(=O)(=O)c1ccc(C)cc1,0.666
17,CN(C)CCCN(C(=O)c1ccc(S(=O)(=O)N(C)C)cc1)c1nc2cc3c(cc2s1)OCO3.Cl,15.5
18,O=C(Cc1ccc(Br)cc1)N1CCN(C(=O)c2ccccc2)CC1,-30.1
19,O=C(NCCc1ccccn1)c1nc(Cn2cc(Br)cn2)no1,11.4
20,Cl.N=c1c2c(n(Cc3ccccc3)c3c1CCC3)CCC2,-0.485
21,COc1ccc(C2C(C(=O)Nc3cccnc3)=C(C)Nc3nc(-c4cccs4)nn32)cc1 (stereo not drawn),-39.6
22,COc1cc(NC(=O)CCc2nnc3ccc(N4CCN(c5cccc(OC)c5)CC4)nn23)cc(OC)c1,7.07
23,O=C(CNS(=O)(=O)c1ccccc1)NCC(=O)OCc1ccc(Cl)cc1,13.7

row,SMILES,"hERG current change (%, negative = inhibition) at 10uM [%]"
1,CC(C)C(=O)N1CCN(c2ccccc2NC(=O)c2ccc([N+](=O)[O-])o2)CC1,-63
2,COc1ccc(C(=O)Nc2ccc(SC(F)F)cc2)cc1,-2.14
3,Cc1c(C(=O)N2CCN(c3ccccc3)CC2)oc2c(Cl)cccc12,4.82
4,O=C(Cn1cnc(S(=O)(=O)N2CCCCC2)c1)NCc1ccco1,8.34
5,Cc1nc(N)nc(Nc2ccc(Cl)cc2)c1Br,-7.99
6,CCN(CC)CCN1C(=O)c2ccccc2NC1c1ccc(N(C)C)cc1 (stereo not drawn),-46.6
7,Cn1c(SCC(=O)N2CCN(c3ccccc3)CC2)nnc1-c1ccncc1,-19.5
8,COC(=O)C1CN(C(=O)COc2cccc(C)c2C)c2ccccc2O1 (stereo not drawn),-6.63
9,O=C(NC(=S)NCC1CCCO1)c1ccc([N+](=O)[O-])cc1 (stereo not drawn),-16.6
10,Cc1ccc(C(=O)N/C(=C\c2cccc([N+](=O)[O-])c2)C(=O)NCc2ccncc2)cc1,-73.3
11,CCCOc1ccc(Cn2ccnc2)cc1[N+](=O)[O-],-52.3
12,COc1cc(OC)c(OC)cc1CCC(C)NC(=O)Cc1ccccc1 (stereo not drawn),5.68
13,O=C(NNC(=O)C1CCN(C(=O)Nc2ccccc2)CC1)c1ccc([N+](=O)[O-])cc1,2.62
14,COc1ccc(Nc2nc(-c3sc(N)nc3C)cs2)cc1,8.32
15,O=C(O)C(=O)O.c1ccc(OCCOCCN2CCN(C(c3ccccc3)c3ccccc3)CC2)cc1,-72.7
16,Cc1ccc(NS(=O)(=O)c2ccc(C3CCCCC3)cc2)cc1,-10.3
17,CC(=O)N1N=C(C)CC1c1ccc(OCc2ccccc2)cc1 (stereo not drawn),-15.5
18,CCc1ccccc1NC(=O)CN1CCN(C(=O)CNC(=O)c2ccc(N3CCCC3=O)cc2)CC1,-3.9
19,COC(=O)C1C(O)=C(C=NCc2ccccc2)C(=O)CC1(C)C (stereo not drawn),-5.13
20,CCc1ccc(Nc2n[n+](-c3ccccc3)c(-c3cccc(Cl)c3Cl)s2)cc1.[Cl-],-1.43
21,Cc1ccc(C(c2nnnn2CCc2ccccc2)N2CCC(C)CC2)cc1.Cl (stereo not drawn),13.8
22,COc1ccc2oc(C(=O)NCc3ccco3)c(C)c2c1,8.36
23,CC1CCN(c2nc(CN3CCCCC3)nc3scc(-c4ccccc4)c23)CC1,-75.5

row,SMILES,"hERG current change (%, negative = inhibition) at 10uM [%]"
1,Cc1ccc(-n2nc3c(=O)n(C(C)C(=O)NCc4ccco4)nc(C)c3c2C)cc1 (stereo not drawn),-41.3
2,CCOC(=O)c1cn(Cc2ccccc2)nc1-c1ccccc1,-8.37
3,Cl.OC(COc1ccc(OCC(O)CN2CCCCCC2)cc1)CN1CCCCCC1 (stereo not drawn),9.75
4,COC(C/C=C\C(=O)[C@H](C)OCc1ccccc1)OC,9.66
5,CC(C)(C)CN1CCN(Cc2c[nH]c3ccccc23)CC1CCO (stereo not drawn),15.5
6,Cc1cc(C(C)(C)C)ccc1OCCN(C)C,-7.47
7,CCOc1ccc2oc(C(=O)NCc3nc4ccccc4[nH]3)c(C)c2c1,10.3
8,COc1ccc(-c2nc3cnccn3c2NCc2ccccc2)cc1SC1CCCCC1.O=C(O)C(F)(F)F,2.68
9,CCOc1ccc(S(=O)(=O)N2CCOCC2)cc1NC(=O)CSC(=S)N1CCCC1,-63
10,Cc1ccc(C(c2nnnn2Cc2cccs2)N2CCN(C(=O)c3ccco3)CC2)cc1 (stereo not drawn),-62.5
11,CC1CCC2(CC1)NC(=O)N(NC(=O)c1cccs1)C2=O (stereo not drawn),9.08
12,CC(=O)Nc1ccc(S(=O)(=O)Nc2c(NC3CCCCC3)c3ccccc3oc2=O)cc1,7.19
13,CCn1cc(CNC(=O)c2ccc3nc(Cc4ccc(OC)cc4)oc3c2)cn1,6.8
14,CCOC(=O)Cc1csc(NC(=O)NC2(C(F)(F)F)Oc3ccc(Cl)cc3O2)n1 (stereo not drawn),15.8
15,CCOc1ccc(-c2c(C(=O)N/N=C/c3cccnc3)nnn2-c2nonc2N)cc1,9.94
16,COc1ccc(CCNC(=O)c2cc3c(=O)n4cccc(C)c4nc3n(Cc3ccco3)c2=N)cc1OC,-80.9
17,O=P(O)(CCc1ccccc1)CN1CCCCC1,10.9
18,COc1ccc(N(C(C)C(=O)N/N=C/c2cccnc2)S(C)(=O)=O)cc1 (stereo not drawn),-3.44
19,Nc1[nH]c2cc([N+](=O)[O-])ccc2c1-c1ccccn1,20.1
20,CCOc1ccc(Cn2nnc(C(=O)NCc3ccccc3)c2N)cc1,11.6
21,S=c1[nH]nc(COc2ccccc2)n1/N=C/c1ccc(Br)s1,-18.8
